# Assay results from article PMC4336329 (PLoS ONE, 2015).
# In all, about 310,000 compounds went through this assay and about 14,000 (4.5%) showed an effect of 50% or more. The effect is printed as a negative number. The sample as a whole holds a higher share of strong results than the screen did.
# Biological target: human ether-à-go-go-related gene (hERG) potassium channel (human, UniProt Q12809)
# Assay: primary screen, population patch clamp on CHO cells stably expressing hERG; higher = less effect of the substance
# 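Note: peak tail current of the secondary pulse compared with the same well before compound.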
# Sequence of human ether-à-go-go-related gene (hERG) potassium channel (Q12809 whole entry, looked up): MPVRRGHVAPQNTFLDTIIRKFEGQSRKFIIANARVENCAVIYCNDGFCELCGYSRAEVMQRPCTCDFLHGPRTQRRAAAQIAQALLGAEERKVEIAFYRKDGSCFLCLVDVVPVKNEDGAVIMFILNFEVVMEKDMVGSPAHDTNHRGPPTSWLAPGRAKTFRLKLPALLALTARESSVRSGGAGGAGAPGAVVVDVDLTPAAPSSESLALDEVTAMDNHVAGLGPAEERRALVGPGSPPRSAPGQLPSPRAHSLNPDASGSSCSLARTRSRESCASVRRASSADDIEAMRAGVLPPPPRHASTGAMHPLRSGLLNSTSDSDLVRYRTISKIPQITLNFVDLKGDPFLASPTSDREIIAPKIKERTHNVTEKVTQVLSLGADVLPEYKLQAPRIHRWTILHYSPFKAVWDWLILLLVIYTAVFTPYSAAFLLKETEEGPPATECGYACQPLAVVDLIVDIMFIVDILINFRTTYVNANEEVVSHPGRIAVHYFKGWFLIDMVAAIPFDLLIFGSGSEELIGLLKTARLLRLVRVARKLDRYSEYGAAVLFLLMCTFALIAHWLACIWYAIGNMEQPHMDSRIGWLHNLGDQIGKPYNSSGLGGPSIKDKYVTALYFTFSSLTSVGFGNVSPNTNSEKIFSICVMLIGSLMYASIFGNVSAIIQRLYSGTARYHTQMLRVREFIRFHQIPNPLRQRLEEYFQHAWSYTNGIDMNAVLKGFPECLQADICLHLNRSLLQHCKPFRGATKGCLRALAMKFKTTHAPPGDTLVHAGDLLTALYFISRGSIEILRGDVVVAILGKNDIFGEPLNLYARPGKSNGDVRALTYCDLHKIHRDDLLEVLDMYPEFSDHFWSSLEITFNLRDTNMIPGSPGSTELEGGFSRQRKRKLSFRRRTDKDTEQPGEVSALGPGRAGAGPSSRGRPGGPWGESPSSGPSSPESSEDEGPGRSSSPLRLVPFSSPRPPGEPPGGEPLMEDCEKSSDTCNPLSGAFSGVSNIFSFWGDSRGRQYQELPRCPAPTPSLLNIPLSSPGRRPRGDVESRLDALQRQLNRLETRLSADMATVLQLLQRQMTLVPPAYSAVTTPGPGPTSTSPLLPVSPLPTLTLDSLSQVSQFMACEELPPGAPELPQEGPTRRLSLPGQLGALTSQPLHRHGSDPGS
row,Compound,"hERG current change (%, negative = inhibition) at 10uM [%]"
1,COc1cccc(OCc2cc(C(=O)N3CCN(C(C)=O)CC3)no2)c1,-1.97
2,O=C(C1CCCN(S(=O)(=O)c2ccc([N+](=O)[O-])cc2)C1)N1CCCCC1 (stereo not drawn),-62
3,CCn1nc([N+](=O)[O-])c2c(-c3nc4ccccc4o3)c(N)n(CCCOC)c2c1=O,14.5
4,Cc1cc(N2C(=O)c3ccc(C(=O)Nc4ccccc4O)cc3C2=O)no1,14.1
5,CCN(CC)S(=O)(=O)c1ccc(C)c(NC(=S)NNC(=O)C2CC2)c1,11.1
6,CCN(CC)CCOC(=O)C(O)(c1ccccc1)c1ccccc1.Cl,-42.1
7,O=C(c1ccccc1)c1coc2ccc(O)c(Cl)c12,-10.9
8,O=C(CN1CCC(NC(=O)Nc2ccccc2)CC1)Nc1ccc([N+](=O)[O-])cc1,-64.4
9,CCOc1ccc(CCNC(=O)Cn2cccc2C(=O)c2ccccc2)cc1OCC,-2.85
10,COc1ccc(Cl)cc1C(=O)Nc1ccc(CN2CCCCC2)cc1,-52
11,O=[N+]([O-])c1cc([N+](=O)[O-])c2nonc2c1Nc1ccc(O)cc1,-56.9
12,CC(=O)Nc1ccc(NC(=O)CN2CCN(c3ccccn3)CC2)cc1,13.3
13,CCN(CC)C(=S)NC(=O)Cc1ccccc1,16.1
14,O=C(/C=C/Nc1ccc(F)c(Cl)c1)c1ccco1,-0.57
15,CCCC[N+]12CCC(CC1)C(C(O)(c1ccccc1)c1ccccc1)C2.[Br-] (stereo not drawn),5.84
16,Cc1ccc(S(=O)(=O)C(CCC(=O)c2ccc(Cl)cc2)C(N)=O)cc1 (stereo not drawn),-28.9
17,O=C(COc1ccc(-c2nnco2)cc1)NCc1ccccc1Cl,-6.27
18,N=c1c(C(=O)NC2CCCCC2)cc2c(=O)n3ccccc3nc2n1Cc1cccnc1,-73.3
19,COC(=O)c1ccc(Cl)c(NS(=O)(=O)c2ccc3c(c2)OCCO3)c1,-25.4
20,OC(CNCc1ccccc1)c1ccccc1 (stereo not drawn),4.68
21,O=C1/C(=C/c2ccccc2Cl)SC(=S)N1CCCC(=O)N(CCO)c1ccccc1,-12.8
22,CCS(=O)(=O)N1CCC(C(=O)NCCCN2CCN(c3ccccc3F)CC2)CC1,-16.3
23,O=C(NNC(=O)c1ccc(-n2cncn2)c([N+](=O)[O-])c1)c1cccc(Cl)c1,-26.3

row,Compound,"hERG current change (%, negative = inhibition) at 10uM [%]"
1,O=C(OCC(=O)c1ccc(Cl)s1)c1ccc(CO)cc1,-2.65
2,CN(C)S(=O)(=O)N1CCC(CO)(CCc2ccccc2)CC1,-8.86
3,CC1CCN(CC(=O)c2cccc(C(F)(F)F)c2)CC1.O=C(O)C(=O)O,7.63
4,O=C(c1ccc(NS(=O)(=O)c2ccccc2)cc1)N1CCCCCC1,-11.9
5,O=C1[C@@H]2C(Cc3ccc(O)cc3)NC3(C(=O)Nc4ccc(F)cc43)[C@@H]2C(=O)N1c1ccc(F)cc1 (stereo partly drawn),10.1
6,Cc1ccc(Nc2c(-c3ccccn3)nc3cc(C)ccn23)cc1,-48.1
7,Cc1nn(C)c(C)c1S(=O)(=O)N(CC(=O)NCc1cccs1)c1ccc(C(C)C)cc1,9.79
8,CN(C)c1ccc(/C=C2\NC(=S)N(Cc3ccccc3)C2=O)cc1,-0.668
9,Cc1cccc2c(N)c3c(nc12)N(C)CC3.O=C(O)C(=O)O,-23.1
10,CCOC(=O)CC(=O)CSc1nc2sc(C)cc2c(=O)n1Cc1ccco1,-51.5
11,Cc1cc(C)cc(N(C(=O)C(F)(F)F)C(C(=O)NC2CCCCC2)c2cccs2)c1 (stereo not drawn),-7.03
12,O=c1[nH]c(=S)n(Cc2ccc(F)cc2)c(O)c1C=NCC1CCCO1 (stereo not drawn),-61.9
13,O=C1c2ccccc2C(=O)N1Cc1nc2ccccc2c(=O)n1Cc1ccco1,21.3
14,O=C(C1=C(O)C(=O)N(CC2CCCO2)C1c1ccc(Cl)cc1Cl)c1ccco1 (stereo not drawn),18.5
15,CCc1ccc(CN(C(=O)COc2c(C)cccc2C)C2CCS(=O)(=O)C2)cc1 (stereo not drawn),-12.2
16,Cc1ccc(-c2cc(=O)c3ccccc3[nH]2)cc1,13.6
17,CCOC(=O)N1CCC(N2Cc3cccc(C(=O)NCc4ccccn4)c3C2=O)CC1,-34.5
18,COc1cc(O)c(C(CCN2CCCC(C)C2)c2cc(OC)c(OC)c(OC)c2)c(OC)c1 (stereo not drawn),5.07
19,S=C(NCc1ccco1)Nc1ccc(Cl)cc1Cl,8.1
20,CCOC(=O)/C(C#N)=C\C=C1C=CN(C)C=C1,0.0919
21,Cc1ccccc1NC(=O)C1CCCN(C(=O)NCc2ccccc2)C1 (stereo not drawn),1.82
22,COc1ccc2cc(C(=O)NCc3ccccc3CN3CCCC3)ccc2c1,-68.2
